# From PubChem BioAssay (NCI)
# Compounds without any hit were thinned out: in the full panel of roughly 83,000, 20% have a hit.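 For each line, cells grew in 96-well plates with the test compound present at a single concentration for 48 hours.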 Activity calls are given as the source filed them.
# Tested on: RPMI-8226 leukemia
# Assay: NCI-60 one-dose screen, 48 h (100 = growth as untreated, 0 = no growth, -100 = all killed)
# Settings: 10 µM unless noted
# Procedure: Growth inhibition of the RPMI-8226 human tumor cell line is measured as a screen for anti-cancer activity. Cells are grown in 96 well plates and exposed to the test compound for 48 hours. Compounds are tested at a single concentration, which is 10^-5 M for most compounds. The reported endpoint is percent growth (GI% or GIPRCNT), where numbers from 0 - 100% represent growth inhibition, and numbers from -100% - 0 represent cell death. For example, a value of 40 represents 60% growth inhibition. A value of 0 means no net growth occurred over the course of the experiment. A value of -40 indicates 40% of cells at the beginning of the experiment died by the end of the experiment. A value of -100 means all cells are dead at the end of the experiment.
# NCI-60 Human Tumor Cell Lines Screen was performed using the standard one-dose NCI protocol, which is described in more detail at https://dtp.cancer.gov/discovery_development/nci-60/default.htm.
# Compounds with GIPRCNT values below 10 were considered active. Activity score was based on GIPRCNT using the following formula: […]
# Score is 0 for GIPRCNT values of 100 or above, 50 for GIPRCNT values of 0, and 100 for GIPRCNT values of -100.
row,Structure (SMILES),growth
1,CC1CCC(C)(C)c2ccccc21 (stereo not given),117% (inactive)
2,CCCCCCCCCCCCCCCCCC(=O)NCCNC(=O)CCCCCCCCCCCCCCCCC,86.4% (inactive)
3,Nc1ccc(F)c(Cl)c1F,93.7% (inactive)
4,S=C(NCc1ccccc1)N1CCC(CCCC2CCN(C(=S)NCc3ccccc3)CC2)CC1,75.5% (inactive)
5,CC(C)c1ccc(C(=O)OCCCl)cc1,221% (inactive)
6,C/C(O)=C(/C=N/C(=S)Nc1ccccc1)C(=O)Nc1ccccc1C,103% (inactive)
7,CC(CC(CCC(=O)O)(c1ccccc1)c1ccccc1)N(C)C (stereo not given),109% (inactive)
8,O=Cc1c(O)c2ccccc2[nH]c1=O,109% (inactive)
9,O=S(=O)(O)c1cccnc1,66.4% (inactive)
10,CC1(C)CCC(C)(C)NC(=S)N1,96.4% (inactive)
11,Cc1ccc(NC(=O)c2ccccc2Cl)cc1,94.8% (inactive)
12,NNC(=O)CCCCl,114% (inactive)
13,Oc1ccc(CCC2CCNc3ccccc32)cc1 (stereo not given),45.2% (inactive)
14,CCN(CC)CCOC(=O)Nc1c(C(C)C)cccc1C(C)C,105% (inactive)
15,O=C(CCl)Oc1ccc([N+](=O)[O-])cc1,103% (inactive)
16,CC(=O)c1cc(O)ccc1O,119% (inactive)
17,CSCC[C@@H]1C(=O)N(C)[C@H](C(C)(C)C)N1C(=O)c1ccccc1,117% (inactive)
18,CN(C(=S)S(=O)(=O)C12CC3CC(CC(C3)C1)C2)c1ccccc1,83.9% (inactive)
19,O=C(Nc1ccccc1)c1ccco1,105% (inactive)
20,Cn1c2ccccc2c2nnc(NCCCCO)nc21,69.6% (inactive)

row,Structure (SMILES),growth
1,CC(C)c1ccccc1NC(=O)N1CCC(C(C)C)CC1,105% (inactive)
2,CCCC(OC(C)=O)c1ccc2c(c1)OCO2 (stereo not given),107% (inactive)
3,CCNc1ncnc2[nH]ncc12,73.9% (inactive)
4,NCCCN1CCCC1=O,107% (inactive)
5,CS(=O)CC(=N\O)/C(CS(C)=O)=N\O (stereo not given),100% (inactive)
6,CC(=O)Nc1ncc(S(=O)(=O)c2ccc([N+](=O)[O-])cc2)s1,100% (inactive)
7,C/C(=N\O)c1ccccn1,102% (inactive)
8,C=COC(=O)CCOCC(CC)CCCC (stereo not given),53.2% (inactive)
9,CCOC(=O)c1ccc(NC(C)=O)o1,103% (inactive)
10,COc1ccc(-c2csc(NC(=O)Nc3nc(-c4ccc(OC)cc4)cs3)n2)cc1,69.5% (inactive)
11,CCCCCC(=O)OCCC1CCCCC1,103% (inactive)
12,CCOC(=O)c1c[nH][nH]c1=O,93% (inactive)
13,O=C(NCc1ccco1)Nc1cccc2c(NC(=O)NCc3ccco3)cccc12,33.9% [100 µM] (inactive)
14,CCOc1ccccc1NC(=O)CCl,88.8% (inactive)
15,OCC1CCC(O)C(CO)N1 (stereo not given),83.7% (inactive)
16,Clc1cccc(Cl)c1C1CSc2ccccc2N=C1c1ccccc1 (stereo not given),-14.8% (active)
17,CC(=O)NCNC(C)=O,97% (inactive)
18,NC(=O)c1cc2c3ccccc3ccn2c1-c1ccccc1,7.04% (active)
19,CCOC(OCC)C(=O)c1ccccc1,99.8% (inactive)
20,CCC(=O)C1C(=O)c2ccccc2C1=O,115% (inactive)
